Screening data: PubChem BioAssay, several laboratories
TMEM16A act: mouse TMEM16A channel activation, primary screen; Q8BHY3; HEK293 TMEM16A/YFP-H148Q/I152L, iodide quench fluorescence; stronger effect = lower value; B-score at 10 µM; 340,000 compounds, 0.3% hits; AID 623877;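 active = fluorescence-ratio B-score plate-corrected deviation score at least 3 library SD below zero, with starting fluorescence score within 5 deviations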;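 note: channel opened by trigger with iodide after compound preincubation; score built on the fluorescence ratio of max minus min over baseline; more negative score means more quench and so TMEM16A activation or potentiation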
NTR1 agonist: NTR1 (human) agonism. activation, % at 20 µM. AID 493036. 330,000 compounds, 0.17% hits. NTR1-U2OS beta-arrestin-GFP spot imaging, agonist mode;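 active = activation at or above 40% of the spot to cytoplasm intensity ratio, with at least 20 cells analyzed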
MEKK2 WT-MEK5: raises or lowers MEK5 binding to wildtype human MEKK2 PB1 domain | bead flow cytometry, Alexa488-MEK5 binding to MEKK2 WT; actives lie on both sides | binding response (% of control), % at 10 µM | 290,000 compounds, 1.1% hits | AID 1531; in the data active = binding response below about 67% or above about 130%
MEKK3 PB1 HTS: modulators (inhibitors or enhancers) of MEK5 binding to human MEKK3 PB1 domain | AID 1529 | 290,000 compounds, 1.4% hits | binding response (% of control), % at 10 µM | bead-based flow cytometry, Alexa488-MEK5 binding to MEKK3; actives lie on both sides; 0 = blocked by unlabeled MEK5, 100 = vehicle | Q99759;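 active = binding response more than 3 SD above or below the average of its plate-row segment, actives on both sides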;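 note: Alexa488 bead fluorescence after subtracting the streptavidin-only scavenger bead signal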
Target sequence (Q99759 whole entry, looked up, the tested form may be a part): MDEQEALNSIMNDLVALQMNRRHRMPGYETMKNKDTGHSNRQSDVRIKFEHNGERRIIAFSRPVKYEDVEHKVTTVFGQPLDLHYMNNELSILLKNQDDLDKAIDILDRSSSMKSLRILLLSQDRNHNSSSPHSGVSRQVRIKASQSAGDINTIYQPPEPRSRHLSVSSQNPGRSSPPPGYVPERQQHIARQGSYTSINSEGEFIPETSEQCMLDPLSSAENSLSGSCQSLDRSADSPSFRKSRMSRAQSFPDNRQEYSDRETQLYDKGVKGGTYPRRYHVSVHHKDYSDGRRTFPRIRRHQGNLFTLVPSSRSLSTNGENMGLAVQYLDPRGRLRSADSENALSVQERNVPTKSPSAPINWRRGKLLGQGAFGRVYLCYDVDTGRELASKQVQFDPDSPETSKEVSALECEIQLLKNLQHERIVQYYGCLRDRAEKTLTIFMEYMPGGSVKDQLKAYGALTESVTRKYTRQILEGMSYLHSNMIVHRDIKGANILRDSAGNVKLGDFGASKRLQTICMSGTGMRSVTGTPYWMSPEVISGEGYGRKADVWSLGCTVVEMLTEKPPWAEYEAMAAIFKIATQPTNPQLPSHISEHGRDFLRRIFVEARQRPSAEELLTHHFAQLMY
ANO1 block: blocks the mouse calcium-activated chloride channel TMEM16A; 310,000 compounds, 1.2% hits; HEK293 TMEM16A/YFP iodide influx fluorescence, ionomycin; normalized B-score (activity score, 25-100; higher = stronger inhibition) at 10 µM; Q8BHY3; AID 588511;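 active = ratio plate-corrected score three or more library SD toward inhibition, starting fluorescence score within five deviations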;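 note: score derived from kinetic fluorescence span divided by baseline fluorescence per well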
MEKK2 mut-MEK5: signal of MEK5 binding to mutant human MEKK2 PB1 domain; AID 1530; 290,000 compounds, 0.35% hits; bead flow cytometry, Alexa488-MEK5 binding to MEKK2 mutant; percent response, % at 10 µM; in the data active = percent response above about 24%, passing the limit was not always enough
Large screens that a line does not name were inactive; [ ] = dose if it differs, or a comment. Compounds with a hit are over-represented: about 3.4% of the library has one in this group of screens.

COC(=O)CCC(=O)OC1(C)C(=O)C=C2C=C(C3CC3)N(Cc3ccc(OC)cc3)C=C2C1=O (centres undefined)	none
S=C(NCc1ccco1)Nc1ccc(Cl)c(Cl)c1	ANO1 block 25
COc1ccc(C(=O)c2c[nH]cc2-c2ccccc2)cc1	none
Cc1cccc2c1-c1sc(C(=O)NCCCN3CCC(C)CC3)cc1CO2	MEKK2 WT-MEK5 186, MEKK2 mut-MEK5 29
COc1cccc(/C=C/C(=O)OCC(=O)N(C)CC(=O)Nc2ccccc2Cl)c1OC	none (no result: MEKK2 WT-MEK5, MEKK3 PB1 HTS, ANO1 block, MEKK2 mut-MEK5)
CCc1cc(/C(Cc2ccc3ccccc3n2)=N\O)c(O)cc1O	ANO1 block 100
COc1ccc(-c2nnc(SCC(=O)N(Cc3ccccc3)C(C)(C)C)o2)cc1OC	ANO1 block 100
CCOC(=O)c1cc(NC(=O)N(C(C)C)C(C)C)c(C)nc1C	none
COc1ccc(NS(=O)(=O)c2cc([N+](=O)[O-])ccc2N/N=C\c2c(C)[nH]c3ccccc23)cc1	none
CCCCn1c(SCC(=O)NC2CCCC2)nc2ccccc2c1=O	none (no result: MEKK2 WT-MEK5, MEKK3 PB1 HTS, MEKK2 mut-MEK5)
CCCC(=O)NCCc1nc2ccccc2n1CCC	none
O=C(O)Cc1cc(I)c(Oc2ccc(O)c(I)c2)c(I)c1	ANO1 block 100 (no result: TMEM16A act)
Cc1cc(C(=O)OCC(=O)NCc2ccc(Cl)cc2)c(C)o1	none
COc1ccc(C)cc1Nc1n[n+](-c2ccccc2)c(-c2c(OC)ccc3ccccc23)s1	ANO1 block 100 (no result: MEKK2 WT-MEK5, MEKK3 PB1 HTS, MEKK2 mut-MEK5)
CCOc1ccccc1N1Cc2ccccc2C1	TMEM16A act -5.5 (no result: MEKK2 WT-MEK5, MEKK3 PB1 HTS, MEKK2 mut-MEK5)
Cc1cc2c(=O)n(Cc3ccco3)c(SCC(=O)c3ccc(Cl)s3)nc2s1	ANO1 block 25
CCc1cc2c(=O)n(-c3ccccc3)c(=S)[nH]c2s1	ANO1 block 25
CS(=O)(=O)N1CCc2cc(-c3csc(NC(=O)Cc4ccccc4)n3)ccc21	ANO1 block 25
CCN(CC)c1ccc(/C=C/c2cccc[n+]2C)c(OC)c1	MEKK2 WT-MEK5 12
CCN(CC)S(=O)(=O)c1cc([N+](=O)[O-])ccc1NNC(=O)Nc1ccc(Cl)c(Cl)c1	ANO1 block 25
Cc1ccc(-c2ccc(C(=O)Nc3ccccc3)o2)c2ccccc12	none
CCN(C(=O)c1cnc(N2CCN(c3ncccn3)CC2)c2ccccc12)c1cccc(Cl)c1	ANO1 block 100
O=S(=O)(Cc1cc(Cl)nc(-c2ccncc2)n1)c1ccccc1	TMEM16A act -4.7
CC(C)Cc1ccc(CN2CCCC(NC(=O)c3cnc4ccccn4c3=O)C2)cc1 (centres undefined)	ANO1 block 25
Cn1c(Sc2ccc(Br)cc2)c(C=O)c2ccccc21	ANO1 block 100
Cc1cccc(NC(=S)N2CCN(c3ccccc3F)CC2)c1C	none
CC(C)CC(OC(=O)CC1Sc2ccccc2NC1=O)C(=O)NC1CCCC1 (centres undefined)	none
O=c1cc(CN2CCCc3ccccc32)nc2sccn12	TMEM16A act -11
O=C(NC(=S)Nc1ccccc1N1CCCC1)c1ccco1	TMEM16A act -6.9
CC1CCN(CCCNC(=O)c2cc3c(s2)-c2ccccc2OC3)CC1	MEKK2 WT-MEK5 134
C=CCc1ccc(OCCOc2cccc3ccc(C)nc23)c(OC)c1	none
Cc1ccc(Cl)cc1N1CCN(C2CCCCC2NS(=O)(=O)c2ccccc2)CC1 (centres undefined)	TMEM16A act -9.7
Cc1cccc(N2CCN(C(=O)C3CCC(=O)N(C4CC4)C3)CC2)c1C (centres undefined)	none
CCOC(=O)Cc1nn(Cc2nc(-c3ccc(C#N)cc3)cs2)c(=O)c2ccccc12	ANO1 block 25
Cc1cccc2cc(C3CC(c4cccs4)=NN3S(C)(=O)=O)c(Cl)nc12 (centres undefined)	none
C=CCn1c(SCC(=O)N2CCOCC2)nc2ccccc2c1=O	none
CCN1CCCC1Cn1cnc2c([nH]c3ccc(Cl)cc32)c1=O (centres undefined)	none
CCOC(=O)c1cnn(-c2ccc(NS(=O)(=O)c3ccc(Cl)cc3)cc2)c1C(F)(F)F	ANO1 block 100
Cc1ccc(Nc2nc(N3CCOCC3)c3ccccc3n2)cc1	none
CCOc1cc(CNCCCN2CCOCC2)cc(Cl)c1OCC(=O)NC(C)(C)C	none
COc1cc2ccccc2cc1C(=O)N(CCN(C)C)c1nc2ccc(C)cc2s1	MEKK2 WT-MEK5 135.0
O=C(NC(=S)N1CCN(c2ccc(F)cc2)CC1)C12CC3CC(CC(C3)C1)C2	TMEM16A act -5.38
CN(CC(=O)NCc1ccccn1)S(=O)(=O)c1ccccc1	none
CN(c1ccc(O)cc1)c1nc(-c2cccs2)cs1	ANO1 block 25
CSCCC1NC(=O)N(C(C)C(=O)Nc2cc(Cl)cc(Cl)c2)C1=O (centres undefined)	none
CCN(CC)CCN(C(=O)c1cc2ccccc2cc1OC)c1nc2ccc(F)cc2s1	MEKK2 WT-MEK5 140.0
Cc1cc(C)cc(-n2ncc3c2CCCC3NC(=O)CCN2CCCC2=O)c1 (centres undefined)	none
CC(=O)Nc1ccc(S(=O)(=O)Nc2ccn(Cc3ccccc3Cl)n2)cc1	none (no result: ANO1 block)
COc1c(CC=C(C)C)cc(C2CC(=O)c3c(O)cc(O)cc3O2)c(CC=C(C)C)c1O (centres undefined)	ANO1 block 100 (no result: TMEM16A act)
CCOC(=O)c1c(N/C=C(\C#N)c2nc(-c3ccc(OC(C)=O)cc3)cs2)sc2c1CCC2	none (no result: NTR1 agonist, MEKK2 WT-MEK5, MEKK3 PB1 HTS, ANO1 block, MEKK2 mut-MEK5)
COc1ccc(/C(N)=N/OC(=O)CSc2ccc(C)cc2)cc1	ANO1 block 100
CCCCOc1ccc(-c2cc(C(=O)NNC(=S)NCC)c3ccccc3n2)cc1	ANO1 block 100
Cc1occc1-c1nnc(SCC(=O)Nc2ccccc2)n1Cc1ccccc1	none
COc1cccc(CNn2cnnc2)c1OCc1ccccc1F	none
COc1ccc(N2CCN(C3CCCCC3NS(=O)(=O)c3ccc(Cl)cc3)CC2)cc1 (centres undefined)	none
CCCc1cc(C(=O)Cc2ccc(F)cc2)c(O)cc1O	ANO1 block 100
NNC(=O)c1ccc(CSc2nc3ccccc3s2)cc1	none
CCOc1ccc(-n2cc(C(=O)c3cc(Cl)ccc3O)cc(C#N)c2=O)cc1	ANO1 block 25
O=C(Nc1ccccc1N1CCCCC1)c1ccc(-c2ccc(Cl)cc2)o1	MEKK3 PB1 HTS 141
O=C(NCCc1ccc(F)cc1)Nc1ccc([N+](=O)[O-])cc1	none
Fc1ccccc1NC(=S)NNc1ncc(C(F)(F)F)cc1Cl	ANO1 block 100 (no result: MEKK2 WT-MEK5, MEKK3 PB1 HTS, MEKK2 mut-MEK5)
O=C1CCC(C(=O)N2CCC(CO)(Cc3ccc(Cl)cc3)CC2)=NN1	none
CCC(CC)C(=O)Nc1ccc(C)c(O)c1	TMEM16A act -9.6 (no result: MEKK2 WT-MEK5, MEKK3 PB1 HTS, MEKK2 mut-MEK5)
CC(C)(C)c1ccc(C2=CC(c3ccccc3)n3ncnc3N2)cc1 (centres undefined)	ANO1 block 100
